The target in assay [1] is Rap guanine nucleotide exchange factor 3 (Homo sapiens) (UniProt O95398). The assay can be described thus: Confirmatory qHTS for agonist of cAMP-regulated guanine nucleotide exchange factor 3 (EPAC1) (AID 1645881).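 Also: EPAC1 catalysed release of BODIPY-GDP from Rap1B seen as fluorescence loss; 100% = effect of cAMP agonist control; nearly all actives have a fitted effect of over 75% in size.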
Assay [2] addresses Rap guanine nucleotide exchange factor 4 (Homo sapiens) (UniProt Q8WZA2). The assay can be described thus: Confirmatory qHTS for agonist of cAMP-regulated guanine nucleotide exchange factor 4 (EPAC2) (AID 1645884).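 Also: nucleotide exchange releases bodipy-GDP from Rap1 and this lowers its fluorescence; % is scaled to controls: 0 for no effect and ±100 for the full control effect; nearly all actives have a fitted effect of over 65% in size.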
For assay [3] the target is unchanged. Nature of the assay: Confirmatory qHTS for antagonist of cAMP-regulated guanine nucleotide exchange factor 4 (EPAC2) (AID 1645885). Also: nearly all actives have a fitted effect of over 25% in size.

The values below come from PubChem BioAssay (NCATS).

Results filed as inconclusive are left out. Values without a mark were called inactive. Active and inactive are the calls of the source. Calls follow the shape of the dose curve; as a rule, active = well fitted curve in the direction sought with a large enough effect; inconclusive = small, poorly fitted or top-dose-only effect, or another doubt; inactive = no such curve, though single readings can be large; an effect the other way counts as inactive or inconclusive.

Sequence of Rap guanine nucleotide exchange factor 3 (Homo sapiens) (O95398 whole entry, looked up): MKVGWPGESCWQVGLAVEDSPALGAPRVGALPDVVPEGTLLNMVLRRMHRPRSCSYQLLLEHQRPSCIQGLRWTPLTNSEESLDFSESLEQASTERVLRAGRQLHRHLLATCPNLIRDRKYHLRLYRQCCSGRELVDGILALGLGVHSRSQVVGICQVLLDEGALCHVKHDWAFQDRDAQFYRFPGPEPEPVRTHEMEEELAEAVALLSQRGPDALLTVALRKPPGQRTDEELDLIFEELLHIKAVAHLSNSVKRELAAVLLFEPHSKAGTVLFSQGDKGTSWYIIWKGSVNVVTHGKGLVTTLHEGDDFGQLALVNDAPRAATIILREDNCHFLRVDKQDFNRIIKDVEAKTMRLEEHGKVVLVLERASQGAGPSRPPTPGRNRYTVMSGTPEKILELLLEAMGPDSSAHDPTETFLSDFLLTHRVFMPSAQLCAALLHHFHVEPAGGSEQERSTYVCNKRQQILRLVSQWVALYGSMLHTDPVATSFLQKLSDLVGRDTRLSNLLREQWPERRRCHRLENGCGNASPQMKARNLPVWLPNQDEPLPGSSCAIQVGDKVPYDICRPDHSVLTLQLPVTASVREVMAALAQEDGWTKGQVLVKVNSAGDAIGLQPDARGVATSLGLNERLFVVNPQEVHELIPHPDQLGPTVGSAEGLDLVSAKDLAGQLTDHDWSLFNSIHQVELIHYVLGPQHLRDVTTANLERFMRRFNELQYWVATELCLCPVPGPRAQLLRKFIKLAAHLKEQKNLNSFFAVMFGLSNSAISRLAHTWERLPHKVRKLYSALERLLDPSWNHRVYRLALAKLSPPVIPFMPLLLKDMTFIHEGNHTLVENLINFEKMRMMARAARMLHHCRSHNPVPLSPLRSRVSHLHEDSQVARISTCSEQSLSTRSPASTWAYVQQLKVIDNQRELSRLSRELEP
Sequence of Rap guanine nucleotide exchange factor 4 (Homo sapiens) (Q8WZA2 whole entry, looked up): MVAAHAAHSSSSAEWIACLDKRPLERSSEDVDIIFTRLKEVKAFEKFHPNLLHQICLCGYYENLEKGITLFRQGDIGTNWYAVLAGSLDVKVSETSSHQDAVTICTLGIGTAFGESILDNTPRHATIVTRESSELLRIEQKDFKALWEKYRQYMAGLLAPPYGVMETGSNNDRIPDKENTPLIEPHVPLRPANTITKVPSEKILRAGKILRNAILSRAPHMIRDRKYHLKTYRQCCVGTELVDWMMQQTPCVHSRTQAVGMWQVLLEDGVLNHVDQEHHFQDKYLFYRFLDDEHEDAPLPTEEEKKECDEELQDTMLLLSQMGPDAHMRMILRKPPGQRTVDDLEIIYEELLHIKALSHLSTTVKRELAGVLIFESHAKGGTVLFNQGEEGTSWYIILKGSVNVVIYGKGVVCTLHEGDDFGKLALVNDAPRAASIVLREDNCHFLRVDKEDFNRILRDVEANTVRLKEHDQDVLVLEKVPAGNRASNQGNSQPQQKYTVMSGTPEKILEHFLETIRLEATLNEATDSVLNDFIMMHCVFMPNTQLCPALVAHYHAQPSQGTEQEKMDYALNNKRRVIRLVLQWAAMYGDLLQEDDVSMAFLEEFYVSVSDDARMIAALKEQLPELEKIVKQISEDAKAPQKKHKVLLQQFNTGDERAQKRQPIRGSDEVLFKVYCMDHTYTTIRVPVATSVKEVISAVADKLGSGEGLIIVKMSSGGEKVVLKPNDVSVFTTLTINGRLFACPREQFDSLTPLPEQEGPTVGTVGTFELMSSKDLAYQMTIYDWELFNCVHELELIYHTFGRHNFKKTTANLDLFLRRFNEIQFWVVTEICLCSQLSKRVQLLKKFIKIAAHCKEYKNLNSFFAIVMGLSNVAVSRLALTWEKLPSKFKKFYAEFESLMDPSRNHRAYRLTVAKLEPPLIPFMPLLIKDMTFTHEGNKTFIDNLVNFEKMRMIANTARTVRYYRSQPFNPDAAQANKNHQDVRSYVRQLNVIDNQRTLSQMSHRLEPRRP

For the compound `CCCCC[C@H](C)N1C[C@@H](COCc2ccccc2)Oc2cc(N3CCC[C@H]3C(N)=O)ccc2S1(=O)=O`, the Potency result in assay [1] and in assay [2] was “inactive” in each case.

For `Cc1onc(-c2ccccc2Cl)c1C(=O)OCc1cnc(Cl)s1`, the Potency entry in assay [1] is “inactive”.

On to `FC(F)(F)c1ccc(CSc2nccn2-c2ccccc2)cc1`, for which, in assay [1], the Potency entry was “inactive”.

For `CC1(C(=O)NS(=O)(=O)c2ccc3ccccc3c2)CCN1C(=O)Cc1ccc(-c2ccccc2)cc1` (configuration not stated), the Potency result in assay [1] and in assay [3] was “inactive” throughout. Also, the activation in assay [2] is 1.72% [at 17.1 µM, percent relative to cAMP agonist control].

For `Cc1oc2ccc(O)c(CN(C)Cc3ccccc3)c2c1C(=O)Nc1cccc(C(F)(F)F)c1`, the Potency result in assay [1], in assay [2] and in assay [3] was “inactive” in each case.

In the case of `O=C1CCC[C@@H]2CC(N(Cc3cc4ccccc4s3)c3ccccc3)C[C@@H]3CCN1[C@H]23` (some centres not stated), the Potency result in assay [1], in assay [2] and in assay [3] was “inactive” throughout.

For `Cn1cc([C@]2(O)C(=O)Nc3ccc(Br)cc32)c2ccccc21`, the Potency result in assay [1] and in assay [2] was “inactive” each time.

For `Cc1ccc(Nc2nc3nonc3[nH]c2=O)cc1Cl`, the Potency entry in assay [1] and in assay [2] was “inactive” each time.

On to `c1ccc(-c2onc(-c3ccco3)c2-c2ccc3c(c2)OCO3)cc1`, for which the Potency entry in assay [1] and in assay [2] was “inactive” in each case.

For the compound `COc1ccc(OCCC(=O)OCC(=O)Nc2ccc(S(=O)(=O)N3CCOCC3)cc2)cc1`, the Potency result in assay [1] and in assay [3] was “inactive” throughout. In assay [2], the activation is 0% [at 17.1 µM, percent relative to cAMP agonist control].

`O=C(Nc1cccc(NC(=O)c2cccs2)c1)c1ccc(Br)o1`: the Potency result in assay [1], in assay [2] and in assay [3] was “inactive” each time.

With `O=C(CCN1C(=O)/C(=C/c2ccc3c(c2)OCO3)SC1=S)Nc1ccc(C(=O)O)cc1`, the Potency entry in assay [1] and in assay [2] was “inactive” each time.

Take `COC(=O)c1c(NC(=O)COC(=O)c2ccc(NC(=O)CC#N)cc2)sc2c1CCCCC2`: the Potency entry in assay [1], in assay [2] and in assay [3] was “inactive” in each case.

Consider `CN(c1ccccc1)c1nc(N)c([N+](=O)[O-])c(N2CCCCC2)n1`, for which the Potency entry in assay [1] and in assay [2] was “inactive” in each case.
